The results in this text go back to the antibiotic and cytotoxicity screens of Wong et al. (2023).

Molecules are shown by their SMILES. In all, about 39,000 compounds went through this assay and about 1,500 (3.8%) were called active. Many of the other results were omitted from the sample, so actives are more common in it than they were.

This assay deals with HSkMC (human skeletal muscle cells). The assay is described as follows: cytotoxicity call (relative viability < 0.9). Particulars: 10 µM.
For `COc1ccc(NC(=O)Nc2cccc3c2O[C@H](CN(C)Cc2ccc(Cl)c(Cl)c2)[C@@H](C)CN([C@@H](C)CO)C3=O)cc1`, the cytotoxicity call is “active”.
Take `C[C@H]1CN([C@@H](C)CO)C(=O)c2cccc(NC(=O)CCCCCC(=O)Nc3ccccc3N)c2O[C@@H]1CN(C)Cc1ccccc1`: the cytotoxicity call was “active”.
In the case of `C[C@@H]1CCCCO[C@H](CN(C)C(=O)Nc2ccc(F)cc2)[C@H](C)CN([C@@H](C)CO)C(=O)c2cc(NC(=O)NC3CCCCC3)ccc2O1` it was “inactive”; in that of `C[C@@H]1CCCCO[C@@H](CN(C)C(=O)Nc2ccc(C(F)(F)F)cc2)[C@@H](C)CN([C@H](C)CO)C(=O)c2cc(NC(=O)Nc3cccc4ccccc34)ccc2O1`, “inactive”; in that of `C[C@@H]1CN([C@@H](C)CO)C(=O)Cc2cc(NC(=O)Cc3cn(C)c4ccccc34)ccc2O[C@@H]1CN(C)Cc1ccc(Oc2ccccc2)cc1`, “inactive”.
As to `C[C@H]1CCCCO[C@H](CN(C)C(=O)Nc2cccc3ccccc23)[C@@H](C)CN([C@@H](C)CO)C(=O)c2cc(NS(=O)(=O)c3cn(C)cn3)ccc2O1`, the cytotoxicity call is “inactive”.
For `COc1cccc(S(=O)(=O)N[C@H]2CC[C@@H](CCn3cc(-c4ccccc4OC)nn3)O[C@@H]2CO)c1`, the cytotoxicity call was “inactive”.
As to `C[C@H]1CN([C@@H](C)CO)C(=O)c2cc(NC(=O)C3CC3)ccc2O[C@H]1CN(C)Cc1ccc(Oc2ccccc2)cc1`, the cytotoxicity call is “inactive”.
On to `CO[C@H]1CN(C)C(=O)c2cc(NC(=O)NC(C)C)ccc2OC[C@H](C)N(Cc2ccc(-c3ccccn3)cc2)C[C@@H]1C`, for which the cytotoxicity call was “inactive”.
Take `COc1ccncc1-c1ccccc1CN(C(=O)c1ccc(-c2ccc(C#N)cc2)o1)c1ccc(N2CCNCC2)cc1`: the cytotoxicity call is “active”.
On to `C[C@H]1CCCCO[C@H](CN(C)C(=O)C2CCCCC2)[C@@H](C)CN([C@@H](C)CO)C(=O)c2cc(NC(=O)Nc3ccc(C(F)(F)F)cc3)ccc2O1`, for which the cytotoxicity call was “active”.
Take `COCC(=O)N1CC[C@]2(CC1)CN([C@H](CO)c1c2c2ccc(cc2n1C)OC)C(=O)Nc1ccccc1F`: the cytotoxicity call was “inactive”.
For `CCc1nc2ccc(C(=O)NCc3ccc4c(c3)OCO4)cn2c1N(CC)Cc1cccc(Br)c1`, the cytotoxicity call is “inactive”.
In the case of `CCc1nc2ccc(C(=O)NCCOc3ccc(OC)cc3)cn2c1N(CC)Cc1cccc(Br)c1` it was “inactive”.
With `COc1ccc(S(=O)(=O)N2C[C@H](O)COC[C@@H]3O[C@H](CC(=O)N[C@@H]4CCN(Cc5ccccc5)C4)CC[C@H]32)cc1`, the cytotoxicity call is “inactive”.
In the case of `CCS(=O)(=O)Nc1ccc2c(c1)C(=O)N(C)[C@@H]1CC[C@H](CC(=O)NCCCN3CCOCC3)O[C@H]1CO2` it was “inactive”.
For the compound `Nc1ccccc1CO`, the cytotoxicity call was “inactive”.
In the case of `C[n+]1cc2c3c(ccc2c2ccc4cc5c(cc4c21)OCO5)OCO3.[Cl-]` it was “active”; in that of `C[C@H](CO)N1C[C@H](C)[C@@H](CN(C)Cc2ccc(Oc3ccccc3)cc2)Oc2c(NC(=O)c3ccc(-c4nccs4)cc3)cccc2C1=O`, “inactive”.
